Inconclusive results are not listed. Where a call stands in place of a potency, no number is given. Active and inactive are the calls of the source. Calls follow the shape of the dose curve; as a rule, active = well fitted inhibition curve with a large enough effect; inconclusive = small, poorly fitted or top-dose-only effect; inactive = no such curve, though single readings can be large or run the other way.
tested on: Zika virus NS2B-NS3 protease (linked construct); assay: Primary screen NINDS Rhodamine qHTS for Zika virus inhibitors (AID 1347160); details: purified NS2B-NS3 protease, Rhodamine110 substrate fluorescence; series mostly up to 33.1 µM; also: nearly all actives have a fitted effect of over 55% in size
Procedure, shortened: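 Percent inhibition, normalized to uninhibited and enzyme-free controls, is fitted to a 4-parameter Hill equation. Fluorescence change comes from a 15-min cleavage of 1.5 microM bis-peptide Rhodamine110 substrate by 25 nM linked NS2B-NS3 at room temperature.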
Potency is read from the fitted curve at half-maximal effect.

SMILES	Potency	activity change, negative = inhibition
COc1cc(/C=C/C(=O)O[C@@H]2O[C@H](CO)[C@@H](O)[C@H](O)[C@H]2O)ccc1O	8.91 µM (active)	
COC(=O)[C@H](c1ccccc1Cl)N1CCC2SC(=O)C=C2C1 (stereo partly drawn)	inactive	
CC(=O)/C=C/C1C(C)CC(O[C@@H]2O[C@H](CO)[C@@H](O)[C@H](O)[C@H]2O)CC1(C)C (stereo partly drawn)	inactive	
COc1cc(O)c2c(c1)C1(OC2=O)C(C)=CC(=O)C1O (stereo not drawn)	inactive	
C=C(CO)C(=O)O[C@H]1C[C@@]23O[C@@H]2CC/C(=C/[C@H]2OC(=O)C(=C)[C@H]12)CO[C@H]3O	inactive	
C=C1C(O)CCC2(C)CC3(OC)OC(=O)C(C)=C3CC12 (stereo not drawn)	inactive	
O=C(O)CCc1cccc(O)c1O[C@@H]1O[C@H](CO)[C@@H](O)[C@H](O)[C@H]1O	inactive	
C=CC(C)(C)C12Nc3c(ccc4c3OC(C)(C)C=C4)C1(O)CC1C(=O)N3CCCC3C(=O)N12 (stereo not drawn)	inactive	
C[C@@H]1O[C@@H](O[C@H]2[C@H](Oc3cc(O)c(C(=O)CCc4ccc(O)cc4)c(O)c3)O[C@H](CO)[C@@H](O)[C@@H]2O)[C@H](O)[C@H](O)[C@H]1O	inactive	
C/C1=C\CC[C@]2(C)O[C@H]2C(=O)c2c(C)coc2C1	inactive	
CCC1OC(=O)C(C)CC(C)C(=O)/C(C)=C/C(C)C(=O)/C=C/C1(C)O (stereo not drawn)	inactive	
C=C(C)[C@@H]1CC[C@]2(C)CC[C@]3(C)C(CCC4[C@@]5(C)CC[C@H](O)C(C)(C)C5CC[C@]43C)C12 (stereo partly drawn)	inactive	
CC1(C)C2CC[C@]3(C)C(C(=O)C=C4[C@H]5C[C@@](C)(C(=O)O)CC[C@]5(C)CC[C@]43C)[C@@]2(C)CC[C@@H]1O (stereo partly drawn)	inactive	
C=C1C(=O)OC2CC(COC(=O)C(C)C)=C(C(C)CCCOC(C)=O)[C@@H](OC(C)=O)C12 (stereo partly drawn)	inactive	
O=C(/C=C/N1C[C@@H]2C[C@@H]1CN2c1ccccn1)c1ccccc1O	inactive	
O=C(O)C[C@H]1CCC(=O)[C@@H]1C/C=C\CCO	inactive	
CC(C)=CCC(O)[C@](C)(O)C1[C@H](O)C[C@@]2(C)C3CC=C4C(C[C@H](O)[C@@H](O[C@@H]5O[C@H](CO)[C@@H](O)[C@H](O)[C@H]5O)C4(C)C)[C@]3(C)C(=O)C[C@]12C (stereo partly drawn)	inactive	
C/C=C/C=C/C1=C2C(=O)C3(C)C4C(C(=O)CC(O)/C=C/C)=C(O1)C1(C)C2C2(C)OC1(O)C4(C)OC23O (stereo not drawn)	inactive	
C[C@@H]1CCC2C(C)(C)[C@H](O)[C@H](O)C[C@]2(C)[C@@]12Cc1c(O)cc3c(c1O2)CN(CCCC(=O)O)C3=O (stereo partly drawn)	inactive	

SMILES	Potency	activity change, negative = inhibition
CCC1(O)CC2c3cc(OC)c(OC)cc3CCN2CC1CC(C)C (stereo not drawn)	inactive	
C/C(=C\CCC(C)(C)O)CCO[C@@H]1O[C@H](CO[C@@H]2O[C@@H](C)[C@H](O)[C@@H](O)[C@H]2O)[C@@H](O)[C@H](O)[C@H]1O	inactive	
COc1cccc(OC)c1-c1nc(C(=O)N[C@@H](CC(C)C)C(=O)O)cn1-c1ccnc2cc(Cl)ccc12	inactive	
CC(=O)c1c(C)cccc1O[C@@H]1O[C@H](CO)[C@@H](O)[C@H](O)[C@H]1O	inactive	
Cn1c2ccc(NC(=O)c3ccccc3)cc2c(=O)n2nc(C(=O)O)cc12	inactive	
CC1=C[C@H]2[C@@H](CC1=O)[C@H](C)C[C@H](O)[C@H]2C(C)C	inactive	
CC(C)=CCC[C@](C)(O[C@@H]1O[C@H](CO)[C@@H](O)[C@H](O)[C@H]1O)[C@H]1CC[C@]2(C)[C@@H]1[C@H](O)CC1[C@@]3(C)CC[C@H](O)C(C)(C)C3[C@@H](O[C@@H]3O[C@H](CO)[C@@H](O)[C@H](O)[C@H]3O[C@@H]3O[C@@H](C)[C@H](O)[C@@H](O)[C@H]3O)C[C@]12C (stereo partly drawn)	inactive	
C=C1C(=O)OC[C@H]2C(C(=O)O)=CC3CC(C)(C)C[C@@]132 (stereo partly drawn)	inactive	
Cc1ccc2nc(NC(=O)CSc3nc4c(c(=O)n3-c3ccc(F)cc3)SCC4)sc2c1	inactive	
C=C1C(=O)O[C@@H]2/C=C(\C)CC/C=C(\C(=O)O[C@@H]3O[C@H](CO)[C@@H](O)[C@H](O)[C@H]3O)CC[C@@H]12	inactive	
CC1CC2(O)OC(=O)C3=C2C(CCC3)[C@@]12C[C@@H](c1ccoc1)OC2=O (stereo partly drawn)	inactive	
COC(=O)C1=CO[C@@H](O[C@@H]2O[C@H](CO)[C@@H](O)[C@H](O)[C@H]2O)C2C1CC(O)C2C (stereo partly drawn)	inactive	
CC[C@H](C)[C@H](NC(=O)[C@H](Cc1ccc(O)cc1)NC(=O)[C@@H](N)C(C)C)C(=O)N[C@@H](Cc1cnc[nH]1)C(=O)N1CCC[C@H]1C(=O)N[C@@H](Cc1ccccc1)C(=O)O		8.38% [at 4.91 µM] (inactive)
C=C(C(=O)O)C1CC(OC(=O)CC(C)CC)C2(C)CCCC(=C)C2C1 (stereo not drawn)	inactive	
CC1(C)CC[C@]2(C(=O)O[C@@H]3O[C@H](CO)[C@@H](O)[C@H](O)[C@H]3O)CC[C@]3(C)C(=CCC4[C@@]5(C)CC[C@H](O[C@@H]6O[C@H](C(=O)O)[C@@H](O)[C@H](O)[C@H]6OC6OC(CO)C(O)C(O)C6O)C(C)(C)C5CC[C@]43C)[C@@H]2C1 (stereo partly drawn)	inactive	
C=CCc1cc(OC)c(OC(C)C(O)c2ccc(O)c(OC)c2)c(OC)c1 (stereo not drawn)	inactive	
O=C(O)CC1(O)C(=O)Nc2ccccc21 (stereo not drawn)	inactive	
COCC1OC(OC(C)(C)C2CCC3(C)C=C(C4CCC5C4(C)CC(O)C4OC(C(C)(C)O)CCC45C)CCC3O2)C(NC(C)=O)C(O)C1O (stereo not drawn)	inactive	
COc1ccc(C2COc3cc(O)ccc3C2)c(O)c1OC (stereo not drawn)	inactive	
